The results in this text go back to PubChem BioAssay (NCI).

A short description of test [1]: NCI Yeast Anticancer Drug Screen. Data for the rad50 strain (AID 155).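 Also: 0% = growth of vehicle-only cultures of the same strain.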 The following applies: S. cerevisiae rad50 strain growth inhibition, stronger effect = higher value. The procedure, abridged: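 Compounds were tested on a yeast strain with an engineered DNA damage repair alteration; the reported value is growth inhibition normalised to vehicle treatment.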
A short description of test [2]: NCI Yeast Anticancer Drug Screen. Data for the mec2-1 strain (AID 157). The following applies: S. cerevisiae mec2-1 strain, stronger effect = higher value. The procedure, abridged: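 Test agents were screened against the mec2-1 yeast strain, with defined DNA repair or cell cycle alteration. Growth was scored as inhibition against vehicle-only controls.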
Test [3] in a line: NCI Yeast Anticancer Drug Screen. Data for the sgs1 mgt1 strain (AID 161).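 Also: 0% = growth of cultures given vehicle only.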 To be noted: S. cerevisiae sgs1 mgt1 strain, stronger effect = higher value. The procedure, abridged: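 Test agents were incubated with a DNA-repair-mutant yeast strain. Growth was then read and compared against vehicle-treated controls.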
Test [4] is described as follows: NCI Yeast Anticancer Drug Screen. Data for the cln2 rad14 strain (AID 165).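 Also: 0% = growth equal to vehicle treated cultures.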 To be noted: S. cerevisiae cln2 rad14 strain, stronger effect = higher value. The procedure, abridged: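 Growth of compound-exposed yeast (cln2 rad14 genotype) measured and expressed as inhibition relative to vehicle.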
Test [5] can be described thus: NCI Yeast Anticancer Drug Screen. Data for the bub3 strain (AID 167). The following applies: S. cerevisiae bub3 mutant strain, stronger effect = higher value. The essentials:
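Growth of a checkpoint-deficient yeast mutant is measured after compound exposure. Values represent inhibition relative to vehicle.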

A short description of test [6]: NCI Yeast Anticancer Drug Screen. Data for the mlh1 rad18 strain (AID 175). To be noted: S. cerevisiae mlh1 rad18 strain growth inhibition, stronger effect = higher value. The essentials: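 In this whole-cell yeast screen, a strain with altered DNA damage repair is challenged with compound, and its growth is measured against matched vehicle-treated controls.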
[7] abbreviates: at 5.0 µM (retest, dose inferred, filed as 0.5).
Where [8] appears, read: at 50.0 µM (retest, dose inferred, filed as 5.0).

The panel holds about 79,000 compounds, 15% with a hit somewhere; the sample as a whole holds those more often. A number with no mark means an inactive call. Activity calls are given as the source filed them. Rule as the data show it: active = growth inhibition above about 70%; inactive = the rest.

With `CCCCn1cnc2c(SCc3ccccc3[N+](=O)[O-])nc(N)nc21`, the growth inhibition in test [1] (setting [7]) is 1%; in test [1] (setting [8]) it was -2%; in test [1] (at 50.0 µM), 94.9% (active); in test [2] (setting [7]), -2%; in test [2] (setting [8]) it was 1%; in test [2] (at 50.0 µM) it was 98.2% (active). Further, the growth inhibition in test [3] (setting [7]) is 1%; in test [3] (setting [8]), 2%; in test [3] (at 50.0 µM) it was 96.9% (active); in test [4] (setting [7]), -15%; in test [4] (setting [8]) it was -27%; in test [4] (at 50.0 µM), 90.4% (active). In addition, the growth inhibition in test [5] (setting [7]) was 1%; in test [5] (setting [8]), 30%; in test [5] (at 50.0 µM), 98.7% (active); in test [6] (setting [7]) it was 3%; in test [6] (setting [8]), 3%; in test [6] (at 50.0 µM), 96.7% (active).

Turning to `CCN(CC)c1ccc(NC(CC(O)c2ccccc2)c2ccccc2)cc1` (configuration not stated), the growth inhibition in test [1] (setting [7]) was -14%; in test [1] (setting [8]), 1%; in test [1] (at 50.0 µM) it was -24%; in test [2] (setting [7]) it was -3%; in test [2] (setting [8]), -1%; in test [2] (at 50.0 µM), 5.8%. In addition, the growth inhibition is -5% in test [3] (setting [7]); 5% in test [3] (setting [8]); -0.8% in test [3] (at 50.0 µM); -5% in test [4] (setting [7]); -3% in test [4] (setting [8]); 51.5% in test [4] (at 50.0 µM). Besides, the growth inhibition is -4% in test [5] (setting [7]); 2% in test [5] (setting [8]); 21.1% in test [5] (at 50.0 µM); -5% in test [6] (setting [7]); -7% in test [6] (setting [8]); 24.5% in test [6] (at 50.0 µM).

Take `Cc1ccc(S(=O)(=O)N/N=C2\CC(C)OC3=C2CCCCCC3)cc1` (configuration not stated): the growth inhibition is 13% in test [1] (setting [7]); 95% (active) in test [1] (setting [8]); 75.5% (active) in test [1] (at 50.0 µM); 0% in test [2] (setting [7]); 94% (active) in test [2] (setting [8]); 79.3% (active) in test [2] (at 50.0 µM). The growth inhibition in test [3] (setting [7]) was 1%; in test [3] (setting [8]), 93% (active); in test [3] (at 50.0 µM), 61.1%; in test [4] (setting [7]) it was -3%; in test [4] (setting [8]) it was 92% (active); in test [4] (at 50.0 µM), 77.5% (active). The growth inhibition is 1% in test [5] (setting [7]); 95% (active) in test [5] (setting [8]); 75.6% (active) in test [5] (at 50.0 µM); 31% in test [6] (setting [7]); 95% (active) in test [6] (setting [8]); 67.8% in test [6] (at 50.0 µM).

Turning to `C[N+](C)(C)CC(=O)N/N=C(\C(=O)NC1=C(Cl)C(=O)c2ccccc2C1=O)C(C#N)c1nc(-c2ccc([N+](=O)[O-])cc2)cs1` (configuration not stated), the growth inhibition was 27% in test [1] (setting [7]); 98% (active) in test [1] (setting [8]); 76% (active) in test [1] (at 50.0 µM); 6% in test [2] (setting [7]); 97% (active) in test [2] (setting [8]); 56.6% in test [2] (at 50.0 µM). Moreover, the growth inhibition in test [3] (setting [7]) is 11%; in test [3] (setting [8]), 97% (active); in test [3] (at 50.0 µM), 60.3%; in test [4] (setting [7]), 13%; in test [4] (setting [8]), 91% (active); in test [4] (at 50.0 µM), 50.6%. In addition, the growth inhibition in test [5] (setting [7]) was -23%; in test [5] (setting [8]), 97% (active); in test [5] (at 50.0 µM), 75.2% (active); in test [6] (setting [7]), 13%; in test [6] (setting [8]) it was 97% (active); in test [6] (at 50.0 µM), 78.7% (active).

`CCN=C(N)Nc1nc(-c2ccc(Cl)cc2)cs1`: the growth inhibition is 10% in test [1] (setting [7]); 99% (active) in test [1] (setting [8]); 98.8% (active) in test [1] (at 50.0 µM); 0% in test [2] (setting [7]); 99% (active) in test [2] (setting [8]); 96.8% (active) in test [2] (at 50.0 µM). The growth inhibition in test [3] (setting [7]) was 8%; in test [3] (setting [8]), 99% (active); in test [3] (at 50.0 µM), 91.8% (active); in test [4] (setting [7]) it was 9%; in test [4] (setting [8]), 99% (active); in test [4] (at 50.0 µM) it was 76.3% (active). Besides, the growth inhibition in test [5] (setting [7]) is 7%; in test [5] (setting [8]) it was 98% (active); in test [5] (at 50.0 µM), 96.3% (active); in test [6] (setting [7]) it was 9%; in test [6] (setting [8]), 99% (active); in test [6] (at 50.0 µM), 96.8% (active).

On to `COc1ccc(N2C(=O)C(=O)C(C(C)=O)C2=O)cc1` (configuration not stated), for which the growth inhibition in test [1] (setting [7]) is -1%; in test [1] (setting [8]), 0%; in test [1] (at 50.0 µM) it was 99.2% (active); in test [2] (setting [7]), -2%; in test [2] (setting [8]), 6%; in test [2] (at 50.0 µM), 99.3% (active). For the same molecule, the growth inhibition in test [3] (setting [7]) is 1%; in test [3] (setting [8]), 2%; in test [3] (at 50.0 µM), 99.4% (active); in test [4] (setting [7]), -4%; in test [4] (setting [8]), 7%; in test [4] (at 50.0 µM) it was 99% (active). Also, the growth inhibition in test [5] (setting [7]) was 1%; in test [5] (setting [8]), 3%; in test [5] (at 50.0 µM), 99.3% (active); in test [6] (setting [7]), -8%; in test [6] (setting [8]) it was 4%; in test [6] (at 50.0 µM), 99.2% (active).

Take `CCCOC(=O)COc1ccccc1C(=O)OCCC`: the growth inhibition was 5% in test [1] (setting [7]); 10% in test [1] (setting [8]); -1.2% in test [1] (at 50.0 µM); 2% in test [2] (setting [7]); 7% in test [2] (setting [8]); -15.5% in test [2] (at 50.0 µM). The growth inhibition in test [3] (setting [7]) was 0%; in test [3] (setting [8]), 11%; in test [3] (at 50.0 µM) it was 6%; in test [4] (setting [7]), 13%; in test [4] (setting [8]), 15%; in test [4] (at 50.0 µM), 14.9%. The growth inhibition in test [5] (setting [7]) was 10%; in test [5] (setting [8]), 44%; in test [5] (at 50.0 µM), 23.2%; in test [6] (setting [7]) it was 0%; in test [6] (setting [8]), 13%; in test [6] (at 50.0 µM) it was -11.4%.

Regarding `COc1ccc2c(c1)c1c(C)c3cnccc3c(C)c1n2CCCN`, the growth inhibition in test [1] (setting [7]) was 9%; in test [1] (setting [8]), 44%; in test [1] (at 50.0 µM) it was 74% (active); in test [2] (setting [7]), 28%; in test [2] (setting [8]) it was -17%; in test [2] (at 50.0 µM) it was 27.9%. Besides, the growth inhibition in test [3] (setting [7]) is 2%; in test [3] (setting [8]), 13%; in test [3] (at 50.0 µM), 29.3%; in test [4] (setting [7]), 10%; in test [4] (setting [8]), -9%; in test [4] (at 50.0 µM) it was -24.1%. Further, the growth inhibition in test [5] (setting [7]) is 13%; in test [5] (setting [8]) it was -10%; in test [5] (at 50.0 µM), 46.1%; in test [6] (setting [7]) it was 9%; in test [6] (setting [8]), 18%; in test [6] (at 50.0 µM), 77.5% (active).

On to `CCOC(=O)C(CC(=O)O)=C(c1ccccc1)c1ccccc1`, for which the growth inhibition is -10% in test [1] (setting [7]); -7% in test [1] (setting [8]); 17.5% in test [1] (at 50.0 µM); -5% in test [2] (setting [7]); -8% in test [2] (setting [8]); 18.5% in test [2] (at 50.0 µM). Besides, the growth inhibition in test [3] (setting [7]) was 3%; in test [3] (setting [8]), 14%; in test [3] (at 50.0 µM), 7.9%; in test [4] (setting [7]) it was -31%; in test [4] (setting [8]), 4%; in test [4] (at 50.0 µM), 79.7% (active). Besides, the growth inhibition in test [5] (setting [7]) is 11%; in test [5] (setting [8]), 0%; in test [5] (at 50.0 µM), 25.1%; in test [6] (setting [7]), -10%; in test [6] (setting [8]), 7%; in test [6] (at 50.0 µM) it was -7.95%.
